# Laboratory results reported in PubChem BioAssay (NCI).
# Compounds without any hit were thinned out: in the full panel of roughly 79,000, 15% have a hit. A number with no mark means an inactive call. Active and inactive are the calls of the source. Rule as the data show it: active = growth inhibition above about 70%; inactive = the rest.
# Columns and labels:
# [1] = NCI Yeast Anticancer Drug Screen. Data for the rad52 strain (AID 147);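 also: 0% = growth of vehicle-treated control cultures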; details: S. cerevisiae rad52 mutant growth inhibition, stronger effect = higher value
# Summary of the method: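 Compounds are applied to a genetically defined yeast strain lacking normal DNA damage repair, and inhibition of growth is expressed relative to cultures given vehicle only.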
# [2] = NCI Yeast Anticancer Drug Screen. Data for the wt1 strain (AID 149);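 also: 0% = growth of vehicle-treated wt1 cultures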; details: S. cerevisiae wt1 strain (SPY 50644) growth inhibition, stronger effect = higher value
# Summary of the method: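 wt1 strain grown with compound or vehicle; inhibition taken from the growth difference.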
# [3] = NCI Yeast Anticancer Drug Screen. Data for the rad50EPP+ strain (AID 151);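 also: 0% = growth of vehicle-treated control cultures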; details: S. cerevisiae rad50 mutant strain, stronger effect = higher value
# Summary of the method: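 Compounds were applied to the rad50EPP+ yeast strain, which bears a defined DNA repair alteration, and growth inhibition was determined relative to vehicle-treated cultures.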
# [4] = NCI Yeast Anticancer Drug Screen. Data for the mgt1 strain (AID 153); details: S. cerevisiae mgt1 mutant growth inhibition, stronger effect = higher value
# Summary of the method: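 Strain: mgt1 yeast, one of a set carrying defined DNA damage repair or cell cycle control alterations. Compound-treated growth compared with vehicle.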
# [5] = NCI Yeast Anticancer Drug Screen. Data for the rad50 strain (AID 155);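 also: 0% = growth of vehicle-only cultures of the same strain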; details: S. cerevisiae rad50 strain growth inhibition, stronger effect = higher value
# Summary of the method: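 DNA repair mutant yeast, compound exposure, growth read-out; inhibition is taken relative to vehicle.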
# [6] = NCI Yeast Anticancer Drug Screen. Data for the mec2-1 strain (AID 157); details: S. cerevisiae mec2-1 strain, stronger effect = higher value
# Summary of the method: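 Strain: mec2-1 (DNA repair/cell cycle alteration). Compound exposure, then growth measured; inhibition expressed relative to vehicle.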
# [7] = NCI Yeast Anticancer Drug Screen. Data for the rad14 strain (AID 159);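 also: 0% = growth of vehicle-treated control cultures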; details: S. cerevisiae rad14 strain growth inhibition, stronger effect = higher value
# Summary of the method: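 DNA repair-defective yeast, compound-exposed; % growth inhibition derived by comparison with vehicle-treated controls.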
# [8] = NCI Yeast Anticancer Drug Screen. Data for the sgs1 mgt1 strain (AID 161);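 also: 0% = growth of cultures given vehicle only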; details: S. cerevisiae sgs1 mgt1 strain, stronger effect = higher value
# Summary of the method: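 Genetically altered yeast, compound exposure, growth inhibition relative to vehicle.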
# [9] = NCI Yeast Anticancer Drug Screen. Data for the CLN2oe strain (AID 163);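 also: 0% = growth of vehicle-only control cultures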; details: S. cerevisiae CLN2oe strain, stronger effect = higher value
# Summary of the method: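 Growth of a genetically modified yeast strain is measured after compound exposure and compared with cultures given vehicle alone.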
# [10] = NCI Yeast Anticancer Drug Screen. Data for the cln2 rad14 strain (AID 165);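 also: 0% = growth equal to vehicle treated cultures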; details: S. cerevisiae cln2 rad14 strain, stronger effect = higher value
# Summary of the method: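 Compounds are applied to the cln2 rad14 yeast strain, and growth is then compared with that of vehicle-treated cultures to give inhibition.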
# [11] = NCI Yeast Anticancer Drug Screen. Data for the bub3 strain (AID 167); details: S. cerevisiae bub3 mutant strain, stronger effect = higher value
# Summary of the method: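 In this screen, a yeast mutant lacking normal mitotic checkpoint function is challenged with compound. Relative growth versus vehicle gives the inhibition value.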
# [12] = NCI Yeast Anticancer Drug Screen. Data for the wt2 strain (AID 169);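 also: 0% = growth of vehicle-treated yeast cultures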; details: S. cerevisiae wt2 strain growth inhibition, stronger effect = higher value
# Summary of the method: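 This strain belongs to a panel of yeast strains with defined genetic alterations in DNA damage repair or cell cycle control. Compounds are applied, and growth inhibition is measured against vehicle-treated cultures.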
# [13] = NCI Yeast Anticancer Drug Screen. Data for the mlh1 strain (AID 171);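 also: 0% = growth of vehicle-treated control cultures of the same strain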; details: S. cerevisiae mlh1 strain growth inhibition, stronger effect = higher value
# Summary of the method: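 Growth of the mutant yeast strain after compound exposure, expressed as inhibition relative to vehicle-only controls.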
# [14] = NCI Yeast Anticancer Drug Screen. Data for the sgs1 strain (AID 173);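 also: 0% = growth of vehicle-only control cultures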; details: S. cerevisiae sgs1 mutant, stronger effect = higher value
# Summary of the method: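 Growth of a yeast strain bearing a defined genetic alteration is measured after compound treatment. Inhibition is expressed relative to vehicle-only controls.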
# [15] = NCI Yeast Anticancer Drug Screen. Data for the mlh1 rad18 strain (AID 175); details: S. cerevisiae mlh1 rad18 strain growth inhibition, stronger effect = higher value
# Summary of the method: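 Read-out is yeast growth inhibition, calculated against vehicle-only controls. The compound was applied to a strain engineered with DNA damage repair alterations.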
# [16] = NCI Yeast Anticancer Drug Screen. Data for the rad18 strain (AID 177); details: S. cerevisiae rad18 mutant growth inhibition, stronger effect = higher value
# Summary of the method: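 Growth of the mutant yeast strain after compound exposure, normalised to vehicle-only cultures.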
# [17] = at 5.0 µM (retest, dose inferred, filed as 0.5)
# [18] = at 50.0 µM (retest, dose inferred, filed as 5.0)
structure (smiles),measurement,setting,value
CN(C)CC1=Nc2cccc3cccc(c23)N1,growth inhibition,[1]; at 1.2 µM,-4%
same,growth inhibition,[1]; at 3.7 µM,-6%
same,growth inhibition,[1]; at 11.0 µM,-10%
same,growth inhibition,[1]; at 33.0 µM,2%
same,growth inhibition,[1]; at 100.0 µM,60%
same,growth inhibition,[2]; at 1.2 µM,2%
same,growth inhibition,[2]; at 3.7 µM,-5%
same,growth inhibition,[2]; at 11.0 µM,-6%
same,growth inhibition,[2]; at 33.0 µM,-4%
same,growth inhibition,[2]; at 100.0 µM,21%
same,growth inhibition,[3]; at 1.2 µM,-2%
same,growth inhibition,[3]; at 3.7 µM,-3%
same,growth inhibition,[3]; at 11.0 µM,-2%
same,growth inhibition,[3]; at 33.0 µM,-8%
same,growth inhibition,[3]; at 100.0 µM,13%
same,growth inhibition,[4]; at 1.2 µM,-9%
same,growth inhibition,[4]; at 3.7 µM,-1%
same,growth inhibition,[4]; at 11.0 µM,-7%
same,growth inhibition,[4]; at 33.0 µM,9%
same,growth inhibition,[4]; at 100.0 µM,87% (active)
same,growth inhibition,[5]; at 1.2 µM,-7%
same,growth inhibition,[5]; at 3.7 µM,1%
same,growth inhibition,[5]; [17],-17%
same,growth inhibition,[5]; at 11.0 µM,4%
same,growth inhibition,[5]; at 33.0 µM,51%
same,growth inhibition,[5]; [18],30%
same,growth inhibition,[5]; at 50.0 µM,90.8% (active)
same,growth inhibition,[5]; at 100.0 µM,79% (active)
same,growth inhibition,[6]; at 1.2 µM,-3%
same,growth inhibition,[6]; at 3.7 µM,-3%
same,growth inhibition,[6]; [17],-12%
same,growth inhibition,[6]; at 11.0 µM,-5%
same,growth inhibition,[6]; at 33.0 µM,3%
same,growth inhibition,[6]; [18],17%
same,growth inhibition,[6]; at 50.0 µM,87.4% (active)
same,growth inhibition,[6]; at 100.0 µM,85% (active)
same,growth inhibition,[7]; at 1.2 µM,-2%
same,growth inhibition,[7]; at 3.7 µM,0%
same,growth inhibition,[7]; at 11.0 µM,1%
same,growth inhibition,[7]; at 33.0 µM,51%
same,growth inhibition,[7]; at 100.0 µM,88% (active)
same,growth inhibition,[8]; [17],-21%
same,growth inhibition,[8]; [18],41%
same,growth inhibition,[8]; at 50.0 µM,88.6% (active)
same,growth inhibition,[9]; at 1.2 µM,-4%
same,growth inhibition,[9]; at 3.7 µM,-8%
same,growth inhibition,[9]; at 11.0 µM,5%
same,growth inhibition,[9]; at 33.0 µM,3%
same,growth inhibition,[9]; at 100.0 µM,61%
same,growth inhibition,[10]; [17],-39%
same,growth inhibition,[10]; [18],-16%
same,growth inhibition,[10]; at 50.0 µM,6.8%
same,growth inhibition,[11]; at 1.2 µM,-5%
same,growth inhibition,[11]; at 3.7 µM,-4%
same,growth inhibition,[11]; [17],-26%
same,growth inhibition,[11]; at 11.0 µM,-3%
same,growth inhibition,[11]; at 33.0 µM,17%
same,growth inhibition,[11]; [18],58%
same,growth inhibition,[11]; at 50.0 µM,90% (active)
same,growth inhibition,[11]; at 100.0 µM,85% (active)
same,growth inhibition,[12]; at 1.2 µM,-2%
same,growth inhibition,[12]; at 3.7 µM,-5%
same,growth inhibition,[12]; at 11.0 µM,-6%
same,growth inhibition,[12]; at 33.0 µM,10%
same,growth inhibition,[12]; at 100.0 µM,64%
same,growth inhibition,[13]; at 1.2 µM,0%
same,growth inhibition,[13]; at 3.7 µM,-12%
same,growth inhibition,[13]; at 11.0 µM,-5%
same,growth inhibition,[13]; at 33.0 µM,24%
same,growth inhibition,[13]; at 100.0 µM,87% (active)
same,growth inhibition,[14]; at 1.2 µM,-1%
same,growth inhibition,[14]; at 3.7 µM,-5%
same,growth inhibition,[14]; at 11.0 µM,-5%
same,growth inhibition,[14]; at 33.0 µM,7%
same,growth inhibition,[14]; at 100.0 µM,68%
same,growth inhibition,[15]; [17],-32%
same,growth inhibition,[15]; [18],46%
same,growth inhibition,[15]; at 50.0 µM,90.2% (active)
same,growth inhibition,[16]; at 1.2 µM,-3%
same,growth inhibition,[16]; at 3.7 µM,-20%
same,growth inhibition,[16]; at 11.0 µM,-14%
same,growth inhibition,[16]; at 33.0 µM,1%
same,growth inhibition,[16]; at 100.0 µM,70% (active)
CCCCCCCCCCCCCCCCCCNC(=S)/N=C/c1c(O)c2ccccc2[nH]c1=O,growth inhibition,[1]; at 1.2 µM,7%
same,growth inhibition,[1]; at 3.7 µM,4%
same,growth inhibition,[1]; at 11.0 µM,16%
same,growth inhibition,[1]; at 33.0 µM,11%
same,growth inhibition,[1]; at 100.0 µM,12%
same,growth inhibition,[2]; at 1.2 µM,-32%
same,growth inhibition,[2]; at 3.7 µM,-6%
same,growth inhibition,[2]; at 11.0 µM,-3%
same,growth inhibition,[2]; at 33.0 µM,-3%
same,growth inhibition,[2]; at 100.0 µM,-3%
same,growth inhibition,[3]; at 1.2 µM,1%
same,growth inhibition,[3]; at 3.7 µM,3%
same,growth inhibition,[3]; at 11.0 µM,12%
same,growth inhibition,[3]; at 33.0 µM,29%
same,growth inhibition,[3]; at 100.0 µM,40%
same,growth inhibition,[4]; at 1.2 µM,1%
same,growth inhibition,[4]; at 3.7 µM,4%
same,growth inhibition,[4]; at 11.0 µM,2%
same,growth inhibition,[4]; at 33.0 µM,1%
same,growth inhibition,[4]; at 100.0 µM,0%
same,growth inhibition,[5]; at 1.2 µM,-1%
same,growth inhibition,[5]; at 3.7 µM,0%
same,growth inhibition,[5]; [17],-12%
same,growth inhibition,[5]; at 11.0 µM,1%
same,growth inhibition,[5]; at 33.0 µM,1%
same,growth inhibition,[5]; [18],61%
same,growth inhibition,[5]; at 50.0 µM,63%
same,growth inhibition,[5]; at 100.0 µM,-1%
same,growth inhibition,[6]; at 1.2 µM,0%
same,growth inhibition,[6]; at 3.7 µM,2%
same,growth inhibition,[6]; [17],-5%
same,growth inhibition,[6]; at 11.0 µM,-3%
same,growth inhibition,[6]; at 33.0 µM,2%
same,growth inhibition,[6]; [18],27%
same,growth inhibition,[6]; at 50.0 µM,6.6%
same,growth inhibition,[6]; at 100.0 µM,-1%
same,growth inhibition,[7]; at 1.2 µM,1%
same,growth inhibition,[7]; at 3.7 µM,1%
same,growth inhibition,[7]; at 11.0 µM,0%
same,growth inhibition,[7]; at 33.0 µM,4%
same,growth inhibition,[7]; at 100.0 µM,4%
same,growth inhibition,[8]; [17],4%
same,growth inhibition,[8]; [18],26%
same,growth inhibition,[8]; at 50.0 µM,86.5% (active)
same,growth inhibition,[9]; at 1.2 µM,-4%
same,growth inhibition,[9]; at 3.7 µM,-3%
same,growth inhibition,[9]; at 11.0 µM,2%
same,growth inhibition,[9]; at 33.0 µM,-7%
same,growth inhibition,[9]; at 100.0 µM,3%
same,growth inhibition,[10]; [17],-7%
same,growth inhibition,[10]; [18],16%
same,growth inhibition,[10]; at 50.0 µM,-24%
same,growth inhibition,[11]; at 1.2 µM,-4%
same,growth inhibition,[11]; at 3.7 µM,-4%
same,growth inhibition,[11]; [17],-25%
same,growth inhibition,[11]; at 11.0 µM,-2%
same,growth inhibition,[11]; at 33.0 µM,-5%
same,growth inhibition,[11]; [18],69%
same,growth inhibition,[11]; at 50.0 µM,72.3% (active)
same,growth inhibition,[11]; at 100.0 µM,26%
same,growth inhibition,[12]; at 1.2 µM,-3%
same,growth inhibition,[12]; at 3.7 µM,-1%
same,growth inhibition,[12]; at 11.0 µM,-2%
same,growth inhibition,[12]; at 33.0 µM,4%
same,growth inhibition,[12]; at 100.0 µM,20%
same,growth inhibition,[13]; at 1.2 µM,0%
same,growth inhibition,[13]; at 3.7 µM,-2%
same,growth inhibition,[13]; at 11.0 µM,-3%
same,growth inhibition,[13]; at 33.0 µM,-4%
same,growth inhibition,[13]; at 100.0 µM,-4%
same,growth inhibition,[14]; at 1.2 µM,0%
same,growth inhibition,[14]; at 3.7 µM,3%
same,growth inhibition,[14]; at 11.0 µM,6%
same,growth inhibition,[14]; at 33.0 µM,11%
same,growth inhibition,[14]; at 100.0 µM,23%
same,growth inhibition,[15]; [17],9%
same,growth inhibition,[15]; [18],28%
same,growth inhibition,[15]; at 50.0 µM,58.4%
same,growth inhibition,[16]; at 1.2 µM,2%
same,growth inhibition,[16]; at 3.7 µM,4%
same,growth inhibition,[16]; at 11.0 µM,6%
same,growth inhibition,[16]; at 33.0 µM,22%
same,growth inhibition,[16]; at 100.0 µM,25%
